From PubChem BioAssay
Coupling enz: coupling enzyme interference in Giardia aldolase counter-screen; coupling enzyme system counterscreen, AmpLite Red fluorescence; AID 2472; activity change, negative = inhibition, % at 58.2 µM, hits read low; 0.67% of 290,000 active; in the data active means activity change below about -30%; further: on the % scale 0 is the no-effect control and ±100 the full control effect
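Counterscreen lacking aldolase: glyceraldehyde-3-phosphate coupling-enzyme reagent preincubated 10 min at RT with compound (at 57.5 uM final), then substrate/coupling system with AmpLite Red added; fluorescence read at 525/598 nm after 20 min RT.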
JMJD2E inh: inhibitors of human JMJD2E histone demethylase | 1.6% of 230,000 active | B2RXH2 | Potency, µM (doses to about 57.1 µM), inactives show top-dose activity change, negative = inhibition, actives largely listed as inhibitors | JMJD2E catalytic domain, FDH-coupled NADH fluorescence (FDH is formaldehyde dehydrogenase) | AID 2147; active means well fitted inhibition curve with a large enough effect, not every such curve was filed as active; inconclusive means small, poorly fitted or top-dose-only effect, or another doubt; inactive means no such curve, though single readings can be large or run the other way;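 further: potency means the concentration at half of the fitted maximal effect; 0% = wells with enzyme and -100% = buffer wells without enzyme; nearly all actives have a fitted effect of over 50% in size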
Target sequence (B2RXH2 1-337 limits assumed): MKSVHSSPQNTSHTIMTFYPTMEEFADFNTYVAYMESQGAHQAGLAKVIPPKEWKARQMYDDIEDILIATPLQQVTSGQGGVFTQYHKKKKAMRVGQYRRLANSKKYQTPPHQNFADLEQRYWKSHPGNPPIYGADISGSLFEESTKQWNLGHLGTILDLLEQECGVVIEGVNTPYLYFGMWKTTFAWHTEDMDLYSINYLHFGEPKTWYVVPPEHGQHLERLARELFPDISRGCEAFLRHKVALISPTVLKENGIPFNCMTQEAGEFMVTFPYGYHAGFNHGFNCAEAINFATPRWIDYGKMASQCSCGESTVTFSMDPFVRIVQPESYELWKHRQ
VDR inh: vitamin D3 receptor (human) inhibition. VDR-SRC2-3 peptide fluorescence polarization, 2 h. 0.93% of 400,000 active. Potency, µM, for inactives: max response, negative = inhibition, most hits filed as inhibitors. P11473. AID 504847; further: potency means the concentration at half of the fitted maximal effect; on the % scale 0 is the no-effect control and ±100 the full control effect
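Fluorescence polarization assay measuring small-molecule disruption of VDR binding to the coregulator peptide SRC2-3. Compounds were pin-transferred (23 nl) into the reagent mix and incubated 2 h at room temperature before reading.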
HTT aggregate: inhibitors of mutant huntingtin aggregate formation in PC12 cells | 1.1% of 220,000 active | PC12 HttQ103-GFP aggregates, Acumen cytometry, 40 h | AID 1688 | Potency, µM (titrated, usually from 46.1 µM), for the others: at the highest dose activity change, negative = inhibition, usual class: inhibitors; further: potency means the concentration at half of the fitted maximal effect; on the % scale 0 is the no-effect control and ±100 the full control effect; nearly all actives have a fitted effect of over 60% in size
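Ecdysone-promoter PC12 model expressing HTT exon 1 Q103 fused to GFP, induced by tebufenozide at 100 nM final. Compounds titrated; aggregates sized 1–25 µm scored on a 488 nm laser cytometer.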
HTT cytoprotect: Huntington cell model cytoprotection by ATP luminescence. PC12 HTT-Q103 induced, cytoprotection, ATP luminescence, 40 h. Potency, µM (highest dose often 56.4 µM), inactives show cytoprotection (ATP increase), actives largely listed as activators. 0.14% of 230,000 active; further: potency means the concentration at half of the fitted maximal effect; % of control where 0% means no effect; nearly all actives have a fitted effect of over 45% in size
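Rat PC12, Q103 Htt exon1-GFP fusion, ecdysone promoter; tebufenozide inducer 100 nM final; compound titration; qHTS, 1500 cells/well; ATPlite luminescent read.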
GoLoco inh red: blocks human Gai1 binding to RGS12 GoLoco peptide, red readout. AID 880. Gai1:RGS12 GoLoco peptide FP, rhodamine, 10 min. Potency, µM (series often up to 61.6 µM), without a hit: at the highest dose activity, negative = inhibition, actives largely listed as inhibitors. 0.44% of 230,000 active. P63096; active means well fitted inhibition curve with a large enough effect, not every such curve was filed as active; inactive means no such curve, though single readings can be large or run the other way; further: potency means the concentration at half of the fitted maximal effect; on the % scale 0 is the no-effect control and ±100 the full control effect; nearly all actives have a fitted effect of over 30% in size
Target sequence (P63096 whole entry, looked up): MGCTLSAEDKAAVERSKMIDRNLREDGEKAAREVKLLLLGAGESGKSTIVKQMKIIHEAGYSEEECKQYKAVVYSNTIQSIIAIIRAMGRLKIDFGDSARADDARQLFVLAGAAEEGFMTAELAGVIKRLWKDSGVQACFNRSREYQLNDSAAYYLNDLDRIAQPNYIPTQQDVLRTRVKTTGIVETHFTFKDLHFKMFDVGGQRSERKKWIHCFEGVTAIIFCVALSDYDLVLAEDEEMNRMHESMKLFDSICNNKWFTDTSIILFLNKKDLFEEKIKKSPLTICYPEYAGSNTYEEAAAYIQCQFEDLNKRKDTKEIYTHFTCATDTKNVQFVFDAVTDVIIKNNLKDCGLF
* marks the source's active call; other numbers are inactive results; ? = inconclusive; nt = no result given; ! = not active in a repeat; [ ] = dose if it differs, or a comment. Sampled rows, rich in hits. Any-hit rate of the full collection: about 2.3%. Unless noted, the call rests on the fitted dose curve; in most records, active means well fitted curve in the direction sought with a large enough effect; inconclusive means small, poorly fitted or top-dose-only effect, or another doubt; inactive means no such curve, though single readings can be large; an effect the other way counts as inactive or inconclusive.

SMILES	Coupling enz	JMJD2E inh	VDR inh	HTT aggregate	HTT cytoprotect	GoLoco inh red
COc1ccc(NC(=O)c2cnc(C)cn2)c2ncccc12	1	5%	nt	1.8µM*	-53%[10 µM]	10%
COC(=O)CCC(=O)OC1(C)C(=O)C2=CN(CCCOC(C)C)C(c3ccc(OC)cc3)=CC2=C(Br)C1=O (centres undefined)	-41*	4.5µM*	?	-24%[9.22 µM]	4%[10 µM]	24%
Cc1cc(C)nc(-n2ncc3c2CCCC3=O)n1	0	-9%	3%	?	25µM*	-3%
COc1ccc(Br)c(OC)c1C(=O)NC(=O)Nc1nc(C)cc(C)n1	-31*	5%	8%	8%[9.22 µM]	13%[10 µM]	-5%
COc1ccc(C(=O)N2CCC[C@@]3(CCN(c4ccncc4)C3)C2)cc1	1	nt	14%	nt	24%	6%
CN(CCCC(=O)NCCc1ccccc1)S(=O)(=O)c1ccc([N+](=O)[O-])cc1	2	nt	-16%	nt	nt	nt
S=C(NCCC(c1ccccc1)c1ccccc1)Nc1ccccc1Cl	-3	-10%	22%	20µM*	-53%	-7%
Cc1cccc(N2N=C(C(=O)Nc3ccc(Cl)c(S(=O)(=O)N4CCOCC4)c3)CCC2=O)c1	nt	nt	-11%	nt	nt	nt
COc1cc(/C=C2\SC(=S)N(CCC(=O)N3CCCCC3)C2=O)cc(OC)c1OC	0	nt	2%	nt	nt	nt
N#C[C@@H]1[C@@H]2C(=O)N(c3ccc4c(c3)OCCO4)C(=O)[C@@H]2C2c3ccccc3C=CN21 (some centres undefined)	-34*	-18%	nt	-5%	29%[10 µM]	31%
C[C@H](CN(C)C)C(O)(c1ccccc1)c1ccccc1	nt	nt	nt	nt	2%[10 µM]	1%[14.2 µM]
O=C(COC(=O)CCSc1ccc(Cl)cc1)NCc1ccccc1Cl	-2	-8%	1%	16µM*	nt	0%
CCOC(=O)N/N=C1/C[C@@H](O)[C@@H](O)[C@@H]2[C@@H]3C(=O)N(Cc4ccc5c(c4)OCO5)C(=O)[C@H]3CC[C@@H]12	2	nt	nt	nt	4%[10 µM]	nt
Cc1cc(N)c2ccccc2n1	4	1%	-3%	-9%	-11%	3%
CC1CCC(NC(=O)c2cc3c(s2)CCCC3)CC1 (centres undefined)	nt	nt	-21%	nt	nt	nt
CCCn1c(CNc2ccc(Br)cc2)nc2ccccc21	-7	-5%	-20%	11µM*	-13%	4%
Cc1ccc(N(CC(=O)N/N=C/c2cccc(Br)c2)S(C)(=O)=O)cc1	-31*	16%	17%	-11%	1%[10 µM]	2%
Cc1nc(-c2ccccc2)sc1-c1n[nH]c(=S)n1C	3	?	-2%	12%	-19%	7%
CCc1ccc(C(=O)CN2C(=O)NC3(CCc4ccccc43)C2=O)cc1 (centres undefined)	nt	nt	-11%	nt	nt	nt
CC(=O)[C@@H]1[C@H]2[C@H](C(=O)[C@H]3OC[C@@H]2O3)[C@H]2C=Cc3ccccc3N21	-17	13µM*	nt	nt	8%[1.9 µM]	10%
Cc1nnc(N/N=C\c2ccc(-c3ccccc3[N+](=O)[O-])o2)n1N	-65*	2%	-16%	6%	2%[10 µM]	-1%
CCOc1ccc(-c2nnc(N3CCCCC3)c3ccccc23)cc1	5	-3%	3%	11µM*	-38%	2%
O=C(O)c1c(-c2ccc(Cl)cc2)cn2ccccc12	-1	?	12%	12%	nt	1%
C[N+]1=C(/C=C/Nc2ccccc2Cl)C(C)(C)c2ccccc21	0	-9%	-14%	13µM*	12%[10 µM]	230%
O=C1c2ccccc2OCOc2ccccc21	-1	6%	9%	4%	16%	-1%
SMILES	Coupling enz	JMJD2E inh	VDR inh	HTT aggregate	HTT cytoprotect	GoLoco inh red
O=C(CNC(=O)c1ccccc1Cl)N/N=C/c1ccc([N+](=O)[O-])s1	3	-9%	-6%	11µM*	14%[10 µM]	6%
COc1ccc(N/N=C(/N=Nc2nc(C)cc(=O)[nH]2)c2ccccc2)cc1	-11	14µM*	-12%	?	-81%[10 µM]	-3%
Cc1ccc(CNC(=O)COC(=O)c2ccc(S(=O)(=O)NCc3ccco3)cc2)cc1	nt	nt	30%	nt	nt	nt
O=[N+]([O-])c1ccccc1NC(=S)N/N=C/c1ccc(O)c(O)c1	-3	25µM*	?	?	-77%	4%
CCCCn1c(N)c(C(=S)NC(=O)CC(C)(C)C)c(=O)n(C)c1=O	9	4%	-17%	-18%	?	nt
CC(=O)c1sc(N/N=C\c2ccccc2O)nc1C	1	28µM*	-4%	9%[9.22 µM]	16%[10 µM]	28%
Cc1ccccc1-c1ccc2ncnc(NCCN3CCOCC3)c2c1	0	nt	50µM*	nt	-62%	-4%
Cc1ccccc1N1C(S)=C(C#N)C(=O)NC12CCCCC2	1	4%	32µM*	-10%	-9%[10 µM]	1%
O=C(N/N=C/c1cc([N+](=O)[O-])ccc1O)C1C2CCCCC21 (centres undefined)	-1	?	nt	-3%[9.22 µM]	1%[10 µM]	12%
CO[C@H]1C=CO[C@]2(C)Oc3c(C)c(O)c4c(O)c(c5c(c4c3C2=O)NC2(CCN(CC(C)C)CC2)N=5)=NC(=O)C(C)=CC=C[C@@H](C)[C@@H](O)[C@@H](C)[C@@H](O)[C@@H](C)[C@@H](OC(C)=O)[C@@H]1C	0	-5%[25.5 µM]	-3%	nt	-56%[17.1 µM]	5%[21.6 µM]
COc1cccc(-c2nnc3n2N=C(C(C)(C)C)CS3)c1	6	11%	0%	2µM*	34%	11%
CC(C)(C)C1CCC2(CC1)C(C#N)=C(SCC(=O)NC1CCCCC1)NC(=O)C2C#N (centres undefined)	0	10%	1%	11µM*	-37%[0.074 µM]	6%
CC(C)(C)OC(=O)N[C@@H](Cc1ccccc1)[C@H](O)c1ccco1	4	10%	-16%	21%[9.22 µM]	19%[10 µM]	-8%
CCOC(=O)c1c(NC(=O)c2cc(CC)on2)sc(C)c1C	nt	nt	79µM*	nt	nt	nt
COc1cc(OC)c(OC)cc1CCC(C)NC(=O)Cc1ccccc1 (centres undefined)	1	nt	5%	nt	nt	nt
COc1ccc(Cn2c(=O)sc3ccccc3c2=O)cc1	6	0%	-4%	9%	8%[10 µM]	5%
CN1CCN(CC(=O)c2cc(C(C)(C)C)c(O)c(C(C)(C)C)c2)CC1	-4	nt	71µM*	nt	nt	nt
Cc1c(N=C2C=CC(=O)c3ccccc32)c(=O)n(-c2ccccc2)n1C	-52*	?	?	?	-163%	-1%
Cc1noc(C)c1-c1ccc2ncnc(N3CCOCC3)c2c1	5	nt	50µM*	nt	-54%	6%
Cc1ccccc1-c1ccc2ncnc(N3CCOCC3)c2c1	0	nt	56µM*	nt	-15%	-17%
Cc1ccccc1-c1cc(N2CCNCC2)ncn1	1	nt	45µM*	nt	19%	4%
CCN1C(=O)CSC1=Nc1ccccc1Cl	-1	nt	-9%	nt	nt	nt
CC(NC(=O)OC(C)(C)C)C(=O)Oc1cc2oc(=O)cc(-c3ccccc3)c2cc1Cl (centres undefined)	14	?	-5%	6.3µM*	-27%[10 µM]	4%
O=C(c1cc(COc2c(F)cccc2F)on1)N(Cc1ccccc1)CC1CC1	0	nt	-13%	nt	nt	nt
